According to PubChem BioAssay AID1159580 (chemical genetic matrix, 2015):
Out of some 5,500 compounds screened, about 2,000 (36%) were called active. Not shown: some 18% with an inconclusive outcome. Cut-off read from the data, not from the text of the source: active = normalized growth mostly below about 0.91 (no sharp cut-off); inconclusive = no clear call, values can overlap the other calls; inactive = mostly above about 0.92. This is one part of the list.

Experiment: chemical genetic growth profiling, strain panel (AID 1159580);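 note: tested at 20 µM; growth read once vehicle control cultures reached saturation at 30 °C; 1 = growth at the plate median or of vehicle wells; lower values mean less growth of the strain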
Details: growth OD

Measured: normalized growth

C[C@]12CCC3C(CC[C@H]4C[C@@H](O)CC[C@]34C)C1CC[C@@H]2O (stereo partly specified)
inactive: S. cerevisiae deletion strains, locus YAL013W, strain DEP1, hits give low values 1 | S. cerevisiae deletion strains, locus YBR021W, strain FUR4, hits give low values 1.01 | S. cerevisiae deletion strains, locus YBR229C, strain ROT2, hits give low values 1.03 | S. cerevisiae deletion strains, locus YCL029C, strain bik1, hits give low values 0.968 | S. cerevisiae deletion strains, locus YDL035C, strain GPR1, hits give low values 0.864 | S. cerevisiae deletion strains, locus YDL074C, strain BRE1, hits give low values 0.991 | S. cerevisiae deletion strains, locus YDL101C, strain DUN1, hits give low values 1.01 | S. cerevisiae deletion strains, locus YDL134C, strain PPH21, hits give low values 1.02 | S. cerevisiae deletion strains, locus YDL185W, strain tfp1, hits give low values 0.988 | S. cerevisiae deletion strains, locus YDL192W, strain arf1, hits give low values 0.996 | S. cerevisiae deletion strains, locus YDR101C, strain arx1, hits give low values 1.01 | S. cerevisiae deletion strains, locus YDR150W, strain NUM1, hits give low values 1.02 | S. cerevisiae deletion strains, locus YDR162C, strain NBP2, hits give low values 0.958 | S. cerevisiae deletion strains, locus YDR318W, strain mcm21, hits give low values 0.972 | S. cerevisiae deletion strains, locus YDR388W, hits give low values 1.03 | S. cerevisiae deletion strains, locus YDR502C, strain sam2, hits give low values 1.01 | S. cerevisiae deletion strains, locus YEL061C, strain CIN8, hits give low values 1.03 | S. cerevisiae deletion strains, locus YER110C, hits give low values 1.01 | S. cerevisiae deletion strains, locus YER155C, strain BEM2, hits give low values 1.04 | S. cerevisiae deletion strains, locus YER167W, strain BCK2, hits give low values 0.986 | S. cerevisiae deletion strains, locus YGL078C, strain dbp3, hits give low values 0.973 | S. cerevisiae deletion strains, locus YGL086W, strain mad1, hits give low values 0.954 | S. cerevisiae deletion strains, locus YGL248W, strain PDE1, hits give low values 1.02 | S. cerevisiae deletion strains, locus YGR078C, strain PAC10, hits give low values 1 | S. cerevisiae deletion strains, locus YGR135W, strain pre9, hits give low values 0.973 | S. cerevisiae deletion strains, locus YGR229C, strain SMI1, hits give low values 1.02 | S. cerevisiae deletion strains, locus YHR030C, strain SLT2, hits give low values 1.04 | S. cerevisiae deletion strains, locus YHR079C, strain IRE1 (second series), hits give low values 0.993 | S. cerevisiae deletion strains, locus YHR094C, strain hxt1, hits give low values 1.02 | S. cerevisiae deletion strains, locus YHR129C, strain ARP1, hits give low values 1.03 | S. cerevisiae deletion strains, locus YHR200W, strain rpn10, hits give low values 0.985 | S. cerevisiae deletion strains, locus YIL066C, strain RNR3, hits give low values 0.953 | S. cerevisiae deletion strains, locus YIL073C, strain SPO22, hits give low values 0.91 | S. cerevisiae deletion strains, locus YIL125W, strain kgd1, hits give low values 1.02 | S. cerevisiae deletion strains, locus YIR030C, strain dcg1, hits give low values 1.03 | S. cerevisiae deletion strains, locus YJL095W, strain BCK1, hits give low values 1.01 | S. cerevisiae deletion strains, locus YJL134W, strain LCB3, hits give low values 1.02 | S. cerevisiae deletion strains, locus YJL168C, strain set2, hits give low values 1.03 | S. cerevisiae deletion strains, locus YJL187C, strain SWE1 (second series), hits give low values 1 | S. cerevisiae deletion strains, locus YJR043C, strain POL32, hits give low values 0.965 | S. cerevisiae deletion strains, locus YJR075W, strain HOC1, hits give low values 1.04 | S. cerevisiae deletion strains, locus YKL068W, hits give low values 1.02 | S. cerevisiae deletion strains, locus YKL085W, strain MDH1 (second series), hits give low values 1.02 | S. cerevisiae deletion strains, locus YKL085W, strain MDH1, hits give low values 1.02 | S. cerevisiae deletion strains, locus YKL190W, strain CNB1, hits give low values 1.02 | S. cerevisiae deletion strains, locus YKR001C, strain vps1, hits give low values 0.964 | S. cerevisiae deletion strains, locus YLR058C, strain SHM2, hits give low values 1.02 | S. cerevisiae deletion strains, locus YLR102C, strain apc9, hits give low values 1.02 | S. cerevisiae deletion strains, locus YLR268W, strain sec22, hits give low values 0.997 | S. cerevisiae deletion strains, locus YLR330W, strain CHS5, hits give low values 1.03 | S. cerevisiae deletion strains, locus YLR342W, strain FKS1 (second series), hits give low values 0.87 | S. cerevisiae deletion strains, locus YLR371W, strain rom2, hits give low values 0.994 | S. cerevisiae deletion strains, locus YLR418C, strain cdc73, hits give low values 1.13 | S. cerevisiae deletion strains, locus YML016C, strain PPZ1, hits give low values 1.03 | S. cerevisiae deletion strains, locus YML032C, strain rad52, hits give low values 0.931 | S. cerevisiae deletion strains, locus YML124C, strain tub3, hits give low values 1.03 | S. cerevisiae deletion strains, locus YMR078C, strain ctf18, hits give low values 1.03 | S. cerevisiae deletion strains, locus YMR223W, strain ubp8, hits give low values 0.953 | S. cerevisiae deletion strains, locus YMR263W, strain SAP30, hits give low values 1.01 | S. cerevisiae deletion strains, locus YMR307W, strain GAS1, hits give low values 1.02 | S. cerevisiae deletion strains, locus YNL067W, strain RPL9B, hits give low values 0.938 | S. cerevisiae deletion strains, locus YNL128W, strain TEP1, hits give low values 1.01 | S. cerevisiae deletion strains, locus YNL153C, strain GIM3, hits give low values 1.03 | S. cerevisiae deletion strains, locus YNL233W, strain BNI4, hits give low values 1.02 | S. cerevisiae deletion strains, locus YNL250W, strain rad50, hits give low values 0.968 | S. cerevisiae deletion strains, locus YNL271C, strain bni1, hits give low values 1 | S. cerevisiae deletion strains, locus YNL307C, strain MCK1, hits give low values 0.954 | S. cerevisiae deletion strains, locus YNL322C, strain KRE1, hits give low values 1.03 | S. cerevisiae deletion strains, locus YOL006C, strain TOP1, hits give low values 1.07 | S. cerevisiae deletion strains, locus YOL012C, strain htz1 1.81 | S. cerevisiae deletion strains, locus YOL147C, strain pex11, hits give low values 1.04 | S. cerevisiae deletion strains, locus YOR061W, strain CKA2, hits give low values 0.99 | S. cerevisiae deletion strains, locus YOR069W, strain VPS5, hits give low values 1.02 | S. cerevisiae deletion strains, locus YOR136W, strain idh2, hits give low values 1.02 | S. cerevisiae deletion strains, locus YOR144C, strain elg1, hits give low values 1.01 | S. cerevisiae deletion strains, locus YOR316C, strain cot1, hits give low values 1.03 | S. cerevisiae deletion strains, locus YPL055C, strain LGE1, hits give low values 1.01 | S. cerevisiae deletion strains, locus YPL241C, strain CIN2, hits give low values 1.02 | S. cerevisiae deletion strains, locus YPR119W, strain clb2, hits give low values 1.04 | S. cerevisiae deletion strains, locus YPR141C, strain kar3, hits give low values 1.04 | S. cerevisiae deletion strains, locus YPR163C, strain tif3, hits give low values 1.01 | S. cerevisiae deletion strains, locus YPR167C, strain met16, hits give low values 1.02 | S. cerevisiae deletion strains, strain wtn01, hits give low values 0.989 | S. cerevisiae strains, strain wild type, hits give low values 0.99
active: S. cerevisiae deletion strains, locus YGR252W, strain gcn5, hits give low values 0.764 | S. cerevisiae deletion strains, locus YKL009W, strain mrt4, hits give low values 0.793 | S. cerevisiae deletion strains, locus YLR039C, strain RIC1, hits give low values 0.644 | S. cerevisiae deletion strains, locus YLR262C, strain YPT6, hits give low values 0.507 | S. cerevisiae deletion strains, locus YNL298W, strain CLA4, hits give low values 0.895 | S. cerevisiae deletion strains, locus YNR052C, strain pop2, hits give low values 0.88 | S. cerevisiae deletion strains, locus YOR184W, strain ser1, hits give low values 0.836
